Pol kappa inh: qHTS for Inhibitors of Polymerase Kappa; purified Pol kappa, fluorescent DNA synthesis assay, 10 min; AID 588579, 2011; 400,000 compounds, 0.53% hits; Potency, µM (doses to about 107 µM), hits mostly inhibitors
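Kinetic fluorescence readout at 0 and 10 min followed reaction start with substrate at 50 nM final. Beforehand, enzyme (10 nM Pol kappa) stood 15 min with compound at room temperature; buffer-only wells were negative controls.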
Tb PGK inh: qHTS Assay to Find Inhibitors of Phosphoglycerate Kinase. PGK/GAPDH coupled, Kinase-Glo luminescence, 60 min. 380,000 compounds, 0.043% hits. Potency, µM (top dose mostly 57.5 µM), usual class: inhibitors; note: nearly all actives have a fitted effect of over 60% in size
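Recombinant glycosomal PGK reaction used 1,3-bisphosphoglycerate generated in-well by GAPDH (100nM final) in 100mM TEA pH 7.6, 5mM MgCl2, 0.01% Tween-20. After 60 minutes at room temperature, ATP was read by Kinase-Glo Plus luminescence end-point.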
POLI inh: qHTS for Inhibitors of Polymerase Iota; DNA polymerase iota (Homo sapiens), Q9UNA4; Pol iota fluorescent replication assay, 10 min; Potency, µM (series often up to 115 µM), most hits filed as inhibitors; 390,000 compounds, 1% hits
Target sequence (Q9UNA4 whole entry, looked up): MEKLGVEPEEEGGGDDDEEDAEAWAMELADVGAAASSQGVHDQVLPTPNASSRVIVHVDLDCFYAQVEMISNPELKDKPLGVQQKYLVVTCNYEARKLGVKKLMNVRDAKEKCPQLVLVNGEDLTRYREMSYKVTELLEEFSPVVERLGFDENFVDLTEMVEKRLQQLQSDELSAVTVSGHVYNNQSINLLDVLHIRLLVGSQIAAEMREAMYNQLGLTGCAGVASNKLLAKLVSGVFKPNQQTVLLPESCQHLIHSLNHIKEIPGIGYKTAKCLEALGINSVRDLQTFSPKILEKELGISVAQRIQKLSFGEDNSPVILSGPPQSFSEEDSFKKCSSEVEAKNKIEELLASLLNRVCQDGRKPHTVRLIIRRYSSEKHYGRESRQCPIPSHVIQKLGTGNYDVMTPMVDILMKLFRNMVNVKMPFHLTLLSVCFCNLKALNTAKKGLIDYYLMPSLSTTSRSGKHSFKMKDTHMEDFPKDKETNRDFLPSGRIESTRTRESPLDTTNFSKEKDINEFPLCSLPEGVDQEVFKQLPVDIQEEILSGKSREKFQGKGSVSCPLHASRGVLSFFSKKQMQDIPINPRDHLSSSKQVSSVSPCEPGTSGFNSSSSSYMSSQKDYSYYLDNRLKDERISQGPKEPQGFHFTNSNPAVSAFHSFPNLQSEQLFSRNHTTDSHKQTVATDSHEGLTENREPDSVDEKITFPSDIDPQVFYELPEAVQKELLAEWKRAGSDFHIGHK
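Pol iota at 10 nM preincubated 15 min with compounds at room temperature; reaction started with fluorescent substrate, 50 nM final. Fluorescence read kinetically at 0 and 10 min; buffer-only wells as negative control.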
Pol eta inh: qHTS for Inhibitors of Polymerase Eta; recombinant Pol eta, fluorescent DNA replication assay; 390,000 compounds, 1.2% hits; Potency, µM (series often up to 114 µM), actives largely listed as inhibitors; DNA polymerase eta (Homo sapiens), Q9Y253; AID 588591, 2011
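Pol eta at 10 nM preincubated with compounds 15 min at room temperature; reaction started with fluorescent substrate (50 nM final) and read kinetically at 0 and 10 min.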
POLB inh: qHTS Assay for Inhibitors of DNA Polymerase Beta | Pol beta primer extension/strand displacement, fluorescence kinetic | 340,000 compounds, 1.3% hits | Potency, µM (titrated, usually from 114 µM), usual class: inhibitors | P06746 | AID 485314, 2010
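Homogeneous kinetic assay of primer extension and strand displacement by 10 nM Pol beta, preincubated 15 min at room temperature with compound before 50 nM substrate (final) was added. Read at 0 and 10 min; four-parameter Hill fit.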
FEN1 inh: qHTS Assay for the Inhibitors of Human Flap endonuclease 1 (FEN1) | Potency, µM (top dose mostly 114 µM), actives largely listed as inhibitors | P39748 | AID 588795, 2011 | Recombinant FEN1 flap cleavage, fluorescence, 15 min | 390,000 compounds, 0.35% hits; note: nearly all actives have a fitted effect of over 65% in size
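Enzyme 10 nM, 15 min RT preincubation with compound; start with substrate 50 nM final; reads at 0 and 15 min; qHTS titration, four-parameter Hill fit.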
Hits are given with their value; - = inactive; ? = inconclusive; . = no result shown. This is a sample that favours compounds with a hit; in the whole collection about 2.4% have one here. Calls come from the whole dose curve; as a rule, active = well fitted curve in the direction sought with a large enough effect; inconclusive = small, poorly fitted or top-dose-only effect, or another doubt; inactive = no such curve, though single readings can be large; an effect the other way counts as inactive or inconclusive.

SMILES	Pol kappa inh	Tb PGK inh	POLI inh	Pol eta inh	POLB inh	FEN1 inh
Nc1cccc2c(=O)c3ccccc3[nH]c12	-	-	-	-	45µM	-
N#C/C(=C\c1ccc2c(c1)OCO2)C(N)=S	-	-	?	-	-	-
Cc1cc(O)c(C(C)C)cc1N=Cc1ccc([N+](=O)[O-])cc1	-	-	10µM	-	.	-
O=C1NN(c2ccccc2)C(=O)/C1=C\c1cccn1-c1ccc(Cl)c([N+](=O)[O-])c1	?	-	?	20µM	?	-
O=[N+]([O-])c1ccc(Cn2cc(-c3cccc(C(F)(F)F)c3)nn2)cc1	?	-	89µM	-	-	-
Cc1nc2c(nc1C)C(=O)c1ccccc1C2=O	-	-	-	?	.	-
Cc1ccc2c(C(=O)CNC3=NCCS3)c(C)[nH]c2c1	-	.	-	.	.	-
CNc1ccc(Br)cc(C(=O)/C=C/c2cccc(OC)c2OC)c1=O	-	-	.	-	20µM	-
Cc1cc(=O)cc2oc3cc(N)c(-c4c(C)cc(O)cc4O)c(C)c3nc1-2	4.5µM	.	.	.	.	.
CC(C)c1ccccc1NC(=O)CN(c1ccccc1)S(=O)(=O)N(C)C	-	-	-	-	-	-
CC(=O)c1ccc(NC(=S)NC(=O)/C=C/c2ccco2)cc1	-	-	?	?	-	-
CC1CC(C)CN(C(=O)c2cccc(S(=O)(=O)Nc3cc(C(F)(F)F)ccc3Cl)c2)C1 (configuration not stated)	-	?	-	-	56µM	-
CN(CC(=O)Nc1ccc(F)c(F)c1F)C(=O)/C=C/c1ccco1	-	-	50µM	?	.	-
C=C(C)Cn1c(=O)c2c(nc3n2CCN3c2cc(C)cc(C)c2)n(C)c1=O	-	-	79µM	-	-	-
CC[N+]1(CC(=O)c2cccs2)CCCCC1	-	.	-	.	.	-
Brc1ccc(C2C=Cc3ccccc32)cc1 (configuration not stated)	-	.	-	.	.	-
Cc1cccc(C(=O)Oc2ccc(/C=N/NC(=O)c3ccncc3)cc2)c1	-	-	-	-	-	-
O=C1NC(=O)/C(=C\c2ccc(Br)o2)S1	25.1µM	-	?	22.4µM	17.8µM	?
COc1ccc(-n2nc3c(N4CCC(C(=O)NCc5ccccc5C)CC4)nnc(C)c3c2C)cc1	-	-	?	-	79.4µM	-
CCOc1cc(/C=N/Nc2nn3cnnc3c3ccccc23)ccc1O	-	-	?	?	?	?
C[n+]1ccnc2cc(Cl)ccc21	-	.	?	.	.	?
Cc1cc2c(c(=O)o1)C1(C(=O)N(CC(=O)O)c3ccccc31)C(C#N)=C(N)O2 (configuration not stated)	?	-	?	20µM	?	-
Cc1nc2c(C(=O)N3CCN(c4ccccn4)CC3)cnn2c(C)c1Cc1cccc(Cl)c1	-	-	89µM	-	-	-
Cc1ccc2nc(COc3ccccc3NC(=O)c3ccc(F)cc3)cc(=O)n2c1	-	-	89.1µM	-	?	-
CC(C)C(Sc1nc(-c2ccccc2)cc(-c2ccccc2)c1C#N)C(=O)O (configuration not stated)	-	-	-	?	?	-
SMILES	Pol kappa inh	Tb PGK inh	POLI inh	Pol eta inh	POLB inh	FEN1 inh
Cc1cccc(-c2nc3ccccc3n3c(-c4ccccc4)c4c(=O)n(C)c(=O)n(C)c4c23)c1	-	-	?	-	-	-
O=c1cc(-c2ccc(F)cc2)[nH][nH]1	-	-	1.8µM	-	-	-
CC(=O)N1CCN(C(=O)CCc2nc3sc4c(c3c(=O)[nH]2)CCCC4)CC1	-	-	-	-	-	-
N=C1C(c2nc3ccccc3s2)=C(O)CN1NC(=O)c1ccco1	-	-	?	-	25µM	-
COc1cccc(Cn2c(=O)c(-c3cccs3)nc3cnc(N4CCN(C)CC4)nc32)c1	-	.	.	.	.	.
O=C(OCc1cc(=O)n2nc(C3CC3)sc2n1)c1ccc(NC(=O)c2ccccc2Cl)cc1	-	-	-	-	-	-
Cc1ccc(NC(=O)COCC(=O)Nc2ccc(C)cc2)cc1	-	-	-	-	-	-
NC1=CC(=O)C(=O)c2ccccc21	-	-	?	?	.	-

Source: PubChem
